Common to all, as to test: PBM binding z-score (relative to random genomic background probes); higher = stronger binding; sequences stand for … in GC…GCGATTGACAGCGTAGAATGAAGG
Test [1] deals with PPARg:RXRa DBDmut IVT, anti-RXR (DBD mutation: RXRa K156A/R161A, NR concentration 270 nM, RXRa partner concentration 90 nM). The procedure, abridged: (§1)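 Ligand-free nuclear receptor dimers were bound for 1 h to custom Agilent 4×180K protein-binding microarrays. Detection used antibodies against each partner (one per run). Binding z-scores rest on regression-normalized fluorescence, with random background probes as the reference.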

The test system of test [2] is PPARg:RXRa IVT, anti-PPARg (NR concentration 270 nM, RXRa partner concentration 90 nM). The procedure, abridged: as §1
For test [3], the system named is PPARg DBDmut:RXRa IVT, anti-PPARg (DBD mutation: PPARg1 K132A/R137A, NR concentration 270 nM, RXRa partner concentration 90 nM). The procedure, abridged:
as §1

In test [4] the test system is PPARg DBDmut IVT, anti-PPARg (DBD mutation: PPARg1 K132A/R137A, NR concentration 270 nM). The procedure, abridged:
as §1

The test system of test [5] is PPARg homodimer (NR concentration 180 nM). The procedure, abridged:
as §1

Test [6] deals with PXR:RXRa (NR concentration 270 nM, RXRa partner concentration 90 nM). The method in brief:
as §1

Test [7] relates to PXR homodimer (NR concentration 270 nM). The procedure, abridged: as §1
Test [8] concerns RARa:RXR (NR concentration 270 nM, RXRa partner concentration 90 nM). The procedure, abridged: as §1
The test system of test [9] is RARa homodimer (NR concentration 270 nM). The method in brief: as §1
Test [10] deals with RARb:RXRa (NR concentration 270 nM, RXRa partner concentration 90 nM). The procedure, abridged: as §1
Test [11] deals with RARb homodimer (NR concentration 270 nM). The procedure, abridged:
as §1

Test [12] has as its system RARg:RXRa (NR concentration 270 nM, RXRa partner concentration 90 nM). The method in brief: as §1
In test [13] the test system is RARg homodimer (NR concentration 270 nM). The procedure, abridged: as §1
Test [14] concerns RXRa DBDmut IVT, anti-RXR (DBD mutation: RXRa K156A/R161A, NR concentration 90 nM). The method in brief:
as §1

The subject of test [15] is RXRa homodimer (NR concentration 180 nM). The method in brief:
as §1

Test [16] has as its system THRa:RXRa (NR concentration 90 nM, RXRa partner concentration 90 nM). The method in brief:
as §1

For test [17], the system named is THRa homodimer (NR concentration 90 nM). The procedure, abridged:
as §1

The test system of test [18] is VDR homodimer (NR concentration 270 nM). The method in brief: as §1

For the sequence ATCTCTAGGTAGCAAGTTCAGTGAAAGAGAGGAC, the PBM binding z-score stood at 0.208 in test [1]; 0.604 in test [2]; 0.0162 in [3]; 0.501 in test [4]; 0.437 in [5]; 1.22 in test [6]. In addition, the PBM binding z-score is 1.35 in [7]; 0.324 in test [8]; 0.221 in test [9]; 0.981 in [10]; 1.48 in test [11]; 0.743 in test [12]. Besides, the PBM binding z-score was 0.963 in test [13]; 0.543 in test [14]; 0.352 in [15]; 0.972 in [16]; 0.46 in test [17]; 2.36 in test [18].
Turning to TGTAGTTGGTCAAAGGTCACACACTCGAAATGCG, the PBM binding z-score was determined as 1.7 in test [1]; 6.41 in test [2]; 2.33 in test [3]; 2.58 in test [4]; 5.57 in test [5]; 6.06 in test [6]. The PBM binding z-score came to 1.72 in test [7]; 7.38 in test [8]; 3.74 in test [9]; 4.86 in test [10]; 4.97 in [11]; 7.09 in [12]. For the same sequence, the PBM binding z-score in test [13] was determined as 6.06; in test [14] it was 1.24; in test [15], 8.07; in test [16], 4.1; in [17], 2.18; in [18], 2.51.
For ATCTCTTGGTAACCAAGTTCAGTGAATGCCGAAC, the PBM binding z-score is -0.417 in test [1]; 0.552 in test [2]; 0.44 in test [3]; 0.768 in test [4]; 0.28 in test [5]; 1.92 in test [6]. The PBM binding z-score was 2.1 in test [7]; 0.475 in test [8]; -0.473 in test [9]; 0.956 in [10]; 1.4 in test [11]; 0.23 in [12]. The PBM binding z-score in test [13] came out at 0.417; in [14], 1.2; in test [15] it was 0.509; in test [16], 0.819; in test [17], 0.000236; in [18] it was 2.57.
Turning to CCTAGCTGGTCAGGAGGTCACACACCGGATATGA, the PBM binding z-score turned out to be 0.695 in [1]; 2.85 in test [2]; 0.353 in [3]; 0.266 in test [4]; 3.15 in test [5]; 4.2 in [6]. The PBM binding z-score in test [7] came to 0.691; in [8], 4.65; in test [9], 0.568; in test [10] it was 3.67; in test [11], 4.31; in test [12] it was 5.14. The PBM binding z-score in test [13] was 4.44; in test [14], 0.548; in test [15] it was 4.69; in test [16], 3.36; in test [17] it was 2.01; in [18] it was 2.14.
GCTAGTTGGTTAGTAAAAGGTCACACACCGGTCG: the PBM binding z-score in test [1] was determined as 0.595; in [2] it was 2.29; in test [3], 0.167; in test [4], 0.647; in test [5], 4.26; in test [6] it was 5.09. The PBM binding z-score in [7] came to 1.29; in test [8] it was 6.05; in test [9], 3.17; in test [10] it was 3.99; in [11], 4.86; in test [12], 4.87. Further, the PBM binding z-score amounted to 4.08 in [13]; 0.675 in test [14]; 5.33 in test [15]; 3.66 in test [16]; 2.08 in test [17]; 1.85 in test [18].
In the case of CCTACTGGGCCAAATGTCATTGATTCCAATGCTC, the PBM binding z-score is 4.77 in [1]; 4.36 in test [2]; 0.17 in test [3]; 0.471 in [4]; 0.28 in test [5]; -0.184 in [6]. Also, the PBM binding z-score in test [7] is -0.329; in [8] it was 0.0171; in test [9], -0.233; in test [10], 0.654; in test [11] it was 0.556; in test [12] it was 0.265. Besides, the PBM binding z-score was 0.594 in test [13]; 0.342 in [14]; 0.124 in test [15]; -0.237 in [16]; -0.347 in test [17]; -0.651 in test [18].
With TGAATGAGGTTAAAGATCAGGGAGCGTGGCGTCG, the PBM binding z-score in test [1] is 2.38; in test [2], 3.63; in test [3], 0.471; in test [4], -0.164; in [5], 0.404; in test [6], 1.83. In addition, the PBM binding z-score in test [7] is -0.192; in test [8], 2.89; in test [9], -0.32; in [10], 1.78; in test [11], 0.534; in test [12] it was 1.95. Further, the PBM binding z-score in [13] was 0.676; in test [14], 0.869; in [15], 3.86; in test [16], 2.43; in [17], 0.271; in [18], -0.0422.
GCGACTGGGGCAAAGCAGGATACCATAAGGTTGG: the PBM binding z-score was 4.62 in test [1]; 3.04 in test [2]; -0.478 in [3]; -1.16 in [4]; -0.484 in test [5]; -0.583 in test [6]. Also, the PBM binding z-score in [7] was -0.738; in [8], -0.211; in test [9], -0.407; in [10], 0.604; in [11], 0.194; in test [12], 0.19. Besides, the PBM binding z-score in [13] was 0.556; in test [14] it was -0.369; in test [15] it was 0.0149; in test [16], 2.27; in test [17], -0.419; in test [18], -0.417.
